Assay outcomes as filed in PubChem.
Sampled rows, rich in hits. Any-hit rate of the full collection: about 7.9%.
HT1080-NT tox – kills 2HG-producing HT-1080-NT fibrosarcoma cells. HT-1080-NT fibrosarcoma viability, CellTiter-Glo ATP luminescence, 48 h. Potency, µM (top dose mostly 46.1 µM), actives largely listed as cytotoxic. actives 1.6% (n = 360,000). AID 686970;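 further: NT is the 2HG producing partner of a matched IDH1 knockdown line; nearly all actives have a fitted effect of over 55% in size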
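Fibrosarcoma NT cells, 750 per well in 5% FBS RPMI, were exposed to compound for 48 hours. Viability: CellTiter-Glo luminescence.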
KB-3-1 cytotox – KB-3-1 parental cell cytotoxicity; Potency, µM (highest dose often 46.1 µM), hits mostly cytotoxic; actives 1.4% (n = 400,000); KB-3-1 viability, CellTiter-Glo ATP luminescence, 72 h; AID 1347075; further: nearly all actives have a fitted effect of over 60% in size
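72 h, 37 °C compound treatment of KB-3-1 parental cells; CellTiter-Glo added, 10 min, luminescence read. Data corrected against DMSO-only plates and normalized before curve fitting.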
HT1080 IDH1KD tx – kills HT-1080 cells with IDH1 knockdown; HT-1080 IDH1 knockdown viability, ATP luminescence, 48 h; Potency, µM (highest dose often 46.1 µM), hits mostly cytotoxic; actives 2% (n = 360,000)
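Using the IDH1-knockdown HT-1080 line run in the same batch and compound series as the NT line, viability after 48 h at 37 °C was determined by CellTiter-Glo luminescence and expressed as % activity.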
MCF10A rerep – inducers of DNA re-replication in MCF 10A breast cells; MCF 10A DNA re-replication, Hoechst nuclear intensity, 48 h; Potency, µM (highest dose often 46.1 µM), actives largely listed as activators; actives 2.9% (n = 350,000); AID 624296; further: nearly all actives have a fitted effect of over 50% in size
KB-V1 cytotox – kills drug-selected multidrug resistant KB-V1 cells. Potency, µM (top dose mostly 46.1 µM), most hits filed as cytotoxic. actives 3.4% (n = 400,000). KB-V1 MDR cells viability, CellTiter-Glo, 72 h. AID 1347076; further: nearly all actives have a fitted effect of over 60% in size
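Compound-treated KB-V1 multidrug-resistant cells, 72 h, 37 degrees C; viability by CellTiter-Glo. Fitted qHTS curves give the values.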
SW480 rereplic – DNA re-replication induction in SW480 cells; actives 1.8% (n = 340,000); SW480 DNA re-replication, Hoechst DNA content imaging, 48 h; Potency, µM (highest dose often 46.1 µM), most hits filed as activators; AID 624297; further: nearly all actives have a fitted effect of over 55% in size
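Treated cells incubate 48 hr (37 C, 5% CO2), are stained 40 min with Hoechst, and nuclear fluorescence is enumerated; a rise in nuclei with high DNA signal marks re-replication.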
Numbers stand for hits; [ ] = dose if it differs, or a comment. The call rests on the fitted dose curve; in most records, active means well fitted curve in the direction sought with a large enough effect; inconclusive means small, poorly fitted or top-dose-only effect, or another doubt; inactive means no such curve, though single readings can be large; an effect the other way counts as inactive or inconclusive.

What do the screens show for `O=C(c1ccccc1)N1CCN(CC(O)COCC2CC=CCC2)CC1` (stereo not given)?
HT1080-NT tox: inactive; KB-3-1 cytotox: inactive; HT1080 IDH1KD tx: inactive; MCF10A rerep: inactive; KB-V1 cytotox: 9.2µM; SW480 rereplic: inactive

Results for O=S(=O)(Nc1nc2ccccc2nc1N1CCc2ccccc2C1)c1ccc(Cl)cc1 ?
HT1080-NT tox: inactive; KB-3-1 cytotox: 14.6µM; HT1080 IDH1KD tx: inactive; MCF10A rerep: inactive; KB-V1 cytotox: 14.6µM; SW480 rereplic: inconclusive

What do the screens show for `N#Cc1ccccc1OCCN1C(=O)c2ccccc2C1=O`?
HT1080-NT tox: inactive; KB-3-1 cytotox: inactive; HT1080 IDH1KD tx: inactive; MCF10A rerep: 12µM; KB-V1 cytotox: inactive; SW480 rereplic: inactive

What do the screens show for `COC(=O)[C@@]12CCCCN1[C@H](c1ccc(-c3ccc(C(C)=O)cc3)cc1)[C@H]1C(=O)N(C)C(=O)[C@H]12`?
HT1080-NT tox: inactive; KB-3-1 cytotox: inconclusive; HT1080 IDH1KD tx: inactive; MCF10A rerep: inactive; KB-V1 cytotox: inactive; SW480 rereplic: inactive[9.22 µM]

Results for CCOc1cc(CNCCSc2nnnn2C)cc(Br)c1OCc1ccccc1F ?
HT1080-NT tox: inconclusive; KB-3-1 cytotox: inactive; HT1080 IDH1KD tx: inconclusive; MCF10A rerep: inconclusive; KB-V1 cytotox: inconclusive; SW480 rereplic: inconclusive

Results for CN(CC(=O)Nc1ccc(Cl)c(C(F)(F)F)c1)C(=O)COc1cccc2cccnc12 ?
HT1080-NT tox: inactive; KB-3-1 cytotox: inactive; HT1080 IDH1KD tx: inactive; KB-V1 cytotox: inactive

Results for Cc1cc(/C=C(\C#N)C(=O)Nc2ccccc2)c(C)n1-c1ccc2c(c1)OCO2 ?
HT1080-NT tox: inconclusive; KB-3-1 cytotox: inactive; HT1080 IDH1KD tx: inconclusive; MCF10A rerep: inconclusive; KB-V1 cytotox: inconclusive; SW480 rereplic: 3.7µM

What do the screens show for `S=C(c1cn(CCOc2cccc3ccccc23)c2ccccc12)N1CCCC1`?
HT1080-NT tox: inactive; KB-3-1 cytotox: 18µM; HT1080 IDH1KD tx: inactive; MCF10A rerep: inconclusive; KB-V1 cytotox: inconclusive; SW480 rereplic: inconclusive

Results for C[C@]12C=C[C@H](O)CC1=CCC1C2CC[C@@]2(C)C1CCC21OCCO1 (stereo not given in full) ?
HT1080-NT tox: inactive; KB-3-1 cytotox: inactive; HT1080 IDH1KD tx: inactive; MCF10A rerep: 21µM; KB-V1 cytotox: inconclusive; SW480 rereplic: inconclusive

How did CC(O)(C(=O)c1ccccc1)c1ccccc1 (stereo not given) do in these assays?
HT1080-NT tox: inactive; KB-3-1 cytotox: inactive; HT1080 IDH1KD tx: inactive; KB-V1 cytotox: inactive

How did CCOC(=O)CSC1=NC(=O)/C(=C/c2ccc(OC)cc2)S1 do in these assays?
HT1080-NT tox: inconclusive; KB-3-1 cytotox: 12µM; HT1080 IDH1KD tx: inconclusive; MCF10A rerep: 5.8µM; KB-V1 cytotox: inconclusive; SW480 rereplic: inconclusive

How did CC1(C(=O)O)COC(c2ccc(Cl)cc2)OC1 (stereo not given) do in these assays?
HT1080-NT tox: inactive; KB-3-1 cytotox: inactive; HT1080 IDH1KD tx: inactive; MCF10A rerep: inactive; KB-V1 cytotox: inactive; SW480 rereplic: inconclusive

Results for CC(=Nc1ccccc1)C1=C(O)CCCC1=O ?
HT1080-NT tox: inactive; KB-3-1 cytotox: inactive; HT1080 IDH1KD tx: inactive; MCF10A rerep: inactive; KB-V1 cytotox: inactive; SW480 rereplic: inactive

Results for CC(C)NC(=O)COc1ccc(Cl)cc1Cl ?
HT1080-NT tox: inactive; KB-3-1 cytotox: inactive; HT1080 IDH1KD tx: inactive; MCF10A rerep: inconclusive; KB-V1 cytotox: inconclusive; SW480 rereplic: 16.4µM

Results for C=CCC(NCc1ccccc1)c1ccco1 (stereo not given) ?
HT1080-NT tox: inactive; KB-3-1 cytotox: inactive; HT1080 IDH1KD tx: inactive; MCF10A rerep: inactive; KB-V1 cytotox: inactive; SW480 rereplic: inactive

What do the screens show for `COc1ccc(CNC(=O)C(c2ccncc2)N(C(=O)Cc2cccs2)c2ccccc2)cc1` (stereo not given)?
HT1080-NT tox: inactive; KB-3-1 cytotox: inconclusive; HT1080 IDH1KD tx: inactive; MCF10A rerep: inactive; KB-V1 cytotox: inactive; SW480 rereplic: inactive

How did CCN(CC)C(=O)CSc1nnc(COc2ccc(OC)cc2)n1N do in these assays?
HT1080-NT tox: inactive; KB-3-1 cytotox: inactive; HT1080 IDH1KD tx: inactive; MCF10A rerep: inactive; KB-V1 cytotox: inactive; SW480 rereplic: inactive

How did O=C(NC1CCCCC1)C1Cc2ccccc2CN1S(=O)(=O)c1ccc(F)cc1 (stereo not given) do in these assays?
HT1080-NT tox: inactive; KB-3-1 cytotox: inactive; HT1080 IDH1KD tx: inactive; MCF10A rerep: inconclusive; KB-V1 cytotox: inconclusive; SW480 rereplic: inconclusive

What do the screens show for `CC12CCC(C(=O)Nc3ccccc3Cl)(C(Br)C1=O)C2(C)C` (stereo not given)?
HT1080-NT tox: inactive; KB-3-1 cytotox: inactive; HT1080 IDH1KD tx: inactive; MCF10A rerep: inconclusive; KB-V1 cytotox: 13µM; SW480 rereplic: inactive

Results for CCN(CC)S(=O)(=O)c1ccc(OC)c(NC(=O)c2cc3c(=O)n4ccccc4nc3s2)c1 ?
HT1080-NT tox: inactive; KB-3-1 cytotox: inactive; HT1080 IDH1KD tx: inactive; MCF10A rerep: 16.4µM; KB-V1 cytotox: inactive; SW480 rereplic: inactive

Results for COC(=O)c1cccc(NC(=O)C23CC4CC(C2)CC(n2cncn2)(C4)C3)c1 ?
HT1080-NT tox: inactive; KB-3-1 cytotox: inactive; HT1080 IDH1KD tx: inactive; MCF10A rerep: inactive; KB-V1 cytotox: 20.6µM; SW480 rereplic: inactive

Results for CN(C)S(=O)(=O)c1ccc(N2CCCC2)c(C(=O)NNC(=O)COc2ccccc2Cl)c1 ?
HT1080-NT tox: inactive; KB-3-1 cytotox: inactive; HT1080 IDH1KD tx: inactive; MCF10A rerep: inactive; KB-V1 cytotox: inactive; SW480 rereplic: inactive

How did C=CCn1c(N)c(C(=O)Nc2ccccc2OC)sc1=S do in these assays?
HT1080-NT tox: inactive; KB-3-1 cytotox: inactive; HT1080 IDH1KD tx: inactive; MCF10A rerep: inactive; KB-V1 cytotox: inactive; SW480 rereplic: inactive

What do the screens show for `O=C(NNc1ccc(F)cc1)c1c(F)cccc1Cl`?
HT1080-NT tox: inactive; KB-3-1 cytotox: inactive; HT1080 IDH1KD tx: inactive; MCF10A rerep: inactive; KB-V1 cytotox: inactive; SW480 rereplic: inactive

Results for CC(Sc1nnc(CN2CCCC2)n1Cc1ccccc1)C(=O)Nc1ccc(F)cc1 (stereo not given) ?
HT1080-NT tox: inactive; KB-3-1 cytotox: inactive; HT1080 IDH1KD tx: inactive; MCF10A rerep: inconclusive; KB-V1 cytotox: inactive; SW480 rereplic: inactive

How did CC1CCC(C(C)C)C(OC(=O)Cn2c(-c3ccc(Cl)cc3)[n+](C)c3ccccc32)C1 (stereo not given) do in these assays?
HT1080-NT tox: 5.8µM; KB-3-1 cytotox: inconclusive; HT1080 IDH1KD tx: 5.8µM; MCF10A rerep: inconclusive; KB-V1 cytotox: inactive; SW480 rereplic: inconclusive
